A selection: hits, their analogues and other compounds. The true share with any hit is near 1.6%.
KCNQ2 inh – rat KCNQ2 potassium channel inhibitors, primary screen, cell-based, CHO-K1, FluxOR thallium flux, B-score. Potassium voltage-gated channel subfamily KQT member 2 (Rattus norvegicus), O88943. 20 min; stronger effect = lower value. B-score at 10 µM. 1.1% of 310,000 active. AID 2156, 2009;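 active means fluorescence ratio B-score at most minus 3 library SDs, with starting brightness B-score within 2 library SDs, cut at about -5.5 in these data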
KCNQ2 pot – potentiators of rat KCNQ2 potassium channel | Potassium voltage-gated channel subfamily KQT member 2 (Rattus norvegicus), O88943 | AID 2239, 2010 | 0.54% of 310,000 active | B-score at 10 µM | CHO-K1 KCNQ2, FluxOR thallium flux fluorescence; stronger effect = higher value;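 active means fluorescence ratio B-score at least 3 SD of library B-scores, with initial fluorescence B-score within 3 of them, cut at about 5.3 in these data; same plate scores as AID 2156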;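 further: B-score of peak minus minimum over baseline fluorescence ratio after K+ and Tl+ stimulus; positive B-score means potentiation of KCNQ2 with more thallium influx and brighter signal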
Kir21 conf inh – mouse Kir2.1 channel blockers, retest, confirmation, cell-based, FluxOR thallium flux, duplicate. shares compounds with KCNQ2 pot. Kir2.1-expressing cells, FluxOR thallium flux fluorescence; stronger effect = lower value. Tl flux remaining, % of negative control (stronger effect = lower value), % at 10 µM. 41% of 2,300 active. AID 2032, 2009;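 active means Primary-screen hit whose thallium flux fell at least 3 control SD below untreated wells in both duplicates, with normal baseline fluorescence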
Target sequence (P35561 whole entry, looked up): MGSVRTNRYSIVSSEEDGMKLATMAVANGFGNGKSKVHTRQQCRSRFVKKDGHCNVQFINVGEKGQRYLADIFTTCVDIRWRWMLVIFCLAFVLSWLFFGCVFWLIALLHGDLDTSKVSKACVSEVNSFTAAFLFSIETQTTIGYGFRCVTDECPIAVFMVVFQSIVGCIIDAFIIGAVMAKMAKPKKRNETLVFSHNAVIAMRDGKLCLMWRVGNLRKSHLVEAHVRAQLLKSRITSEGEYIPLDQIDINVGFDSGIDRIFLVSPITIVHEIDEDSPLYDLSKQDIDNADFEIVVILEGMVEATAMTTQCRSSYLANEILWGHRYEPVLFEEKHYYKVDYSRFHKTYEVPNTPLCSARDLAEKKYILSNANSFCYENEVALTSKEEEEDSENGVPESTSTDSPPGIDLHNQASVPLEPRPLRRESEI
HEK293 Tl flux – alters thallium flux in parental HEK293 cells, Kir2.1 counter-screen; FluxOR thallium flux fluorescence; 0% = unstimulated blank wells; AID 2105; FluxOR signal as % of negative control (100 = no effect), % at 10 µM; 19% of 2,300 active; shares compounds with KCNQ2 pot;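 active means dye signal at least 3 control SD above or below untreated wells in both duplicates, raw fluorescence within 3, either direction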;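 further: percent is based on the flux ratio of peak minus minimum fluorescence over baseline F0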
CHO-K1 ctr – nonspecific thallium flux increase in parental CHO-K1, confirmation, counter-screen for KCNQ2 potentiator project, cell-based, FluxOR thallium flux, duplicate. shares compounds with KCNQ2 pot. parental CHO-K1 cells, FluxOR thallium flux fluorescence; zero = vehicle mean+3SD, 100% = vehicle-minus-blank window. activity increase over 3SD of controls, % at 10 µM. AID 2282, 2010. 43% of 1,200 active;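 active means signal rise of at least 3 SD above the untreated control mean, in both duplicate wells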;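 further: counter screen of KCNQ2 potentiator hits so any rise reflects channel-independent effects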
KCNQ1 sel pot – human KCNQ1 channel potentiation off-target, confirmation, selectivity assay for KCNQ2 potentiator project, cell-based, CHO, FluxOR thallium flux; shares compounds with KCNQ2 pot; CHO KCNQ1 stable, FluxOR thallium flux fluorescence; beyond 3SD, as % of vehicle-control signal; activation over 3SD threshold, % at 10 µM; 28% of 1,200 active; AID 2283, 2010;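 active means fluorescence ratio rise of at least 3 SD of vehicle wells above their mean, in both replicate wells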
KCNQ2 pot confirm – rat KCNQ2 channel potentiators, confirmation, cell-based, CHO, FluxOR thallium flux, duplicate; CHO-KCNQ2 cells, FluxOR thallium flux fluorescence; shares compounds with KCNQ2 pot; 68% of 1,200 active; potentiation, less the hit threshold, % at 10 µM; AID 2287, 2010;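 active means fluorescence ratio rising 3 SD or more over the vehicle control mean in both replicates, plus primary screen hit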;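 further: peak minus minimum thallium fluorescence divided by baseline after K/Tl stimulus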
Kir21 spec – mouse Kir2.1 channel activation off-target, confirmation, selectivity assay for KCNQ2 potentiator project, cell-based, HEK293, FluxOR thallium flux; HEK293 Kir2.1, FluxOR thallium flux fluorescence; shares compounds with KCNQ2 pot; 2% of 1,200 active; activity over 3SD threshold, % at 10 µM; AID 2345, 2010;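 active means fluorescence ratio rise of at least 3 SD above the vehicle-control mean, seen in both replicates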
KCNQ2 W236L MoA – potentiators of retigabine-insensitive KCNQ2 W236L, mechanism study for KCNQ2 potentiator project, cell-based, rat KCNQ2 W236L, CHO, automated patch clamp; automated patch clamp current; shares compounds with KCNQ2 pot; current increase over 3SD of negative controls (%), stronger effect = higher value, % at 25 µM; 10% of 940 active; AID 2558, 2010;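 active means current increase at least 3 SD of the untreated controls above them in both duplicate recordings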
Large screens that a line does not name were inactive (follow-up assays come after a bar, where shown).

COc1cccc(NC(=O)N(Cc2ccco2)C(C)c2cccs2)c1 (centres undefined)	none
COc1ccccc1OCC(O)Cn1nc(C)cc1C (centres undefined)	none (no result: KCNQ2 pot)
O=C(NCc1ccco1)/C(=C\c1ccco1)NC(=O)c1ccco1	none
Nc1cc(N2CCCCC2)c(Cl)cc1[N+](=O)[O-]	KCNQ2 pot 9.2 | Kir21 conf inh inactive | HEK293 Tl flux inactive | CHO-K1 ctr 139.2 | KCNQ1 sel pot inactive | KCNQ2 pot confirm 45.3 | Kir21 spec inactive | KCNQ2 W236L MoA 27.9%
Cc1cccc(C)c1NC(=S)NC(=O)c1ccc(Br)o1	KCNQ2 pot 14 | Kir21 conf inh inactive | HEK293 Tl flux inactive | CHO-K1 ctr 0.9 | KCNQ1 sel pot inactive | KCNQ2 pot confirm 60 | Kir21 spec inactive | KCNQ2 W236L MoA inactive
Cc1cccc(N2CCN(C(=O)CNC(=O)c3cccc([N+](=O)[O-])c3)CC2)c1C	none (no result: KCNQ2 pot) | Kir21 conf inh inactive | HEK293 Tl flux inactive
COc1ccc(-c2nc(CSCC(=O)NC3CCCC3)c(C)o2)cc1OC	none (no result: KCNQ2 pot)
COc1ccccc1C1c2ccc3ccccc3c2Oc2ncn(CCN(C)C)c(=N)c21 (centres undefined)	none (no result: KCNQ2 pot)
CCCCCCn1c(C(C)NC(=O)c2ccco2)nc2ccccc21 (centres undefined)	KCNQ2 inh -6.15 | Kir21 conf inh 53.5% | HEK293 Tl flux inactive
Fc1ccc(NC(=S)Nc2ccccc2N2CCOCC2)cc1Cl	none (no result: KCNQ2 pot) | Kir21 conf inh 63% | HEK293 Tl flux 134%
CCN(Cc1ccccc1)Cc1nnnn1Cc1ccccc1	none (no result: KCNQ2 pot) | Kir21 conf inh 38% | HEK293 Tl flux 69%
CCCC1S/C(=N/N=C/c2ccc(OC)cc2)N(Cc2ccc(OC)cc2)C1=O (centres undefined)	none (no result: KCNQ2 pot)
Cc1cccc(N(C(=O)c2csnn2)C(C(=O)NCc2ccccc2)c2ccc(C)o2)c1 (centres undefined)	none (no result: KCNQ2 pot)
CCCn1c(N)c(C(=O)CN2CCc3ccccc3C2)c(=O)n(C)c1=O	none (no result: KCNQ2 pot)
O=C(O)CCS(=O)(=O)c1nc(-c2cccs2)cc(C(F)(F)F)n1	none (no result: KCNQ2 pot)
CC(NC(=O)/C(C#N)=C/c1ccco1)c1ccccc1 (centres undefined)	none (no result: KCNQ2 pot)
CCOC(=O)N1CCN(C(=O)CN(c2cccc(OC)c2)S(C)(=O)=O)CC1	none (no result: KCNQ2 pot)
O=C(O)c1c(-c2ccc(Cl)cc2)cn2ccccc12	none
CCCCN(C(=O)Cn1ncc(Cl)c(Cl)c1=O)c1c(N)n(CC(C)C)c(=O)[nH]c1=O	none (no result: KCNQ2 pot)
Cc1ccc(C(=O)NNC(=O)c2ccc3ncccc3c2)cc1	none
CCOc1nc(C)cc(C)c1S(=O)(=O)c1ccc(Cl)cc1	none | Kir21 conf inh 52% | HEK293 Tl flux inactive
CCCCCCCCC1=NCCc2c1[nH]c1ccccc21	none (no result: KCNQ2 pot) | Kir21 conf inh 20% | HEK293 Tl flux inactive
O=S(=O)(Oc1ccc(C(=S)N2CCOCC2)cc1)c1ccc(Cl)cc1	none (no result: KCNQ2 pot)
